# Laboratory results published in the supplement of paper PMC3334620.
# Whole data set: some 33,000 sequences, median “E-score (-0.5 to 0.5)” near -0.035, cut for the highest 2% near 0.35. Many of the other results were omitted from the sample, so the highest values are more common in it than they were.
# Biological target: T1, Pdr3 (UniProt P33200)
# T1 sequence: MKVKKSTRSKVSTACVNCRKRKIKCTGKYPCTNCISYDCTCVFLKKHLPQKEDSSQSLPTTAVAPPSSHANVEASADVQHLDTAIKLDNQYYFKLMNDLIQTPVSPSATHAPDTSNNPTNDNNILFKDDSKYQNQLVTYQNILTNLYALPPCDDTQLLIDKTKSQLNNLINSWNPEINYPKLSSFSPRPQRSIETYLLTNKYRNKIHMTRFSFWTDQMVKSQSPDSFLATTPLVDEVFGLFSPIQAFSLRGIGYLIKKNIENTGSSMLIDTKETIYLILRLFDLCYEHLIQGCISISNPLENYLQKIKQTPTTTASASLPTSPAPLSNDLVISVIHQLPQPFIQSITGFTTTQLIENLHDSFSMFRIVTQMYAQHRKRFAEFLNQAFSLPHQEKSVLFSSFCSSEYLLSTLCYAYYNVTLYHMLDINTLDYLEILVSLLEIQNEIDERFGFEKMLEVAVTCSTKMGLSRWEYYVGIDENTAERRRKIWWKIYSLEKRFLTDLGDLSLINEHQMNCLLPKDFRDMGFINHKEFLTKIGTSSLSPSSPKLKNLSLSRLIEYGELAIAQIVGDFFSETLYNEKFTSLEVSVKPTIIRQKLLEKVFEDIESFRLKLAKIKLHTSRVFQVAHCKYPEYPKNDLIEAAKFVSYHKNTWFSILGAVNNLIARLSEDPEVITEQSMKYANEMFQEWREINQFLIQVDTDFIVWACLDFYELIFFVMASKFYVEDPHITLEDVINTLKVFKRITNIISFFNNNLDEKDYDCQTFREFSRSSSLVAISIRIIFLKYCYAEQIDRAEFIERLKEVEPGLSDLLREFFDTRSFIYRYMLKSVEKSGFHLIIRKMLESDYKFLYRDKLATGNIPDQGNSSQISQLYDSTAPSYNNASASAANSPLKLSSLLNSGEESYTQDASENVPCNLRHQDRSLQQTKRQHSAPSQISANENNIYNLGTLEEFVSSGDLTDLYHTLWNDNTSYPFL
# Assay: PBM E-score (8-mer binding enrichment) (E-score (-0.5 to 0.5)); higher = stronger / more preferred TF binding
# Conditions: protein concentration: 200 nM; construct: GST-full length
# Description: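 Universal 'all 10-mer' protein binding microarrays (Agilent AMADID 015681) probed with GST-tagged S. cerevisiae TFs (full-length or DBD) made by in vitro transcription/translation (PURExpress), about 100-200 nM. Bound TF was detected with fluorescent anti-GST. Each ungapped 8-mer (which stands for itself and its reverse complement) is scored by the PBM enrichment score (E-score), a modified Wilcoxon-Mann-Whitney statistic from -0.5 to +0.5, computed with the Universal PBM Analysis Suite. Scale: above 0.35 generally sequence-specific binding.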
row,Sequence,PBM E-score
1,CGGAAAGC,0.415
2,GGCCAAGA,-0.176
3,CAGAAACG,0.0256
4,ACCGGGAC,0.318
5,CGCGCGGC,0.373
6,CAAATGGC,-0.156
7,CACGGAAC,0.483
8,CAAACGGG,0.184
9,AACACGGA,0.374
10,CTCAAACC,-0.0558
11,AGCCCGCT,-0.183
12,GCCGGCGC,0.372
13,AACTTCCG,0.388
14,ACGCCGGG,0.251
15,ATCCGAAC,0.316
16,GGGGCGGA,0.359
17,GCTCGGTA,0.123
18,CGAATCCA,0.0811
19,ACCCAGAG,-0.132
20,CAGCACAC,-0.275
21,TACGGGAA,0.261
22,AAGCCGCC,0.0806
23,GAGCGGAA,0.415
24,CGGAACTC,0.452
25,AACGCAGG,-0.0195

row,Sequence,PBM E-score
1,TATCCTGA,-0.107
2,TACCGGCA,0.214
3,ACTATGTA,-0.181
4,ACAAAGTA,-0.0427
5,CCCAACCG,0.00518
6,ACCGGCGC,0.228
7,ATGGAAGG,-0.197
8,TGGAATAA,-0.00691
9,ACTATCCC,0.165
10,ATCCGAAT,0.365
11,CCGAAGAG,0.129
12,CGTGGAAG,0.208
13,GTCAGTAA,-0.145
14,TCCTACAA,0.00772
15,CGACCGAG,0.124
16,CGCCCGGA,0.396
17,GAAACGGC,0.202
18,ACGCCTGA,-0.148
19,CGGCGGCA,0.226
20,ATAACGCG,0.168
21,CTTCGACC,0.054
22,AGCGGAGA,0.232
23,CACCCAAG,-0.071
24,ACGATCCG,0.368
25,AAGGCATC,-0.216

row,Sequence,PBM E-score
1,CGGACGAA,0.372
2,ACCTCGGG,0.158
3,AGACTACT,-0.173
4,ACTAGGGA,-0.253
5,CCGTTTTC,0.202
6,ACCAAGGT,-0.0204
7,CCAATAGG,-0.154
8,CCCGGATA,0.34
9,AGATCCGG,0.362
10,CCTTTCCG,0.387
11,CGGTTCCC,0.153
12,CGCCTGGC,-0.0374
13,TCACGGGA,0.203
14,ACCGGATC,0.34
15,TGCCGGAA,0.454
16,GTCGGAGA,0.173
17,TAGCATGA,-0.224
18,CACGCGTG,0.283
19,AAAGAGGA,-0.131
20,CGCGGTAC,0.367
21,AACGGGAA,0.354
22,CCGGACGC,0.33
23,AACGGAGA,0.243
24,GGCGGAAC,0.467
25,CCCTGAGA,-0.165

row,Sequence,PBM E-score
1,ATGACCAA,-0.0317
2,ACCTTTCT,-0.129
3,CAGTTCCC,0.342
4,AGAGTAAC,0.0157
5,TCGGGTAA,0.0953
6,ATACTCCC,0.127
7,ACGTCGGA,0.175
8,GACCAATA,-0.0553
9,ACCGGACA,0.206
10,GTTGATCA,0.0338
11,AATTCCAA,-0.0365
12,ACCAGTAT,0.0888
13,GTCCCGCA,0.229
14,GAACGCAA,0.133
15,CTTCATCC,-0.00929
16,ATGCGGAA,0.416
17,AGCTTCCC,-0.0703
18,CAGTTCCG,0.473
19,CTTCGGTA,-0.0957
20,CTGGAAGC,-0.322
21,CAATTCCC,0.133
22,CGGGGTGA,0.214
23,CGGCTTGC,0.197
24,ACACCACT,0.108
25,CCGAGAAA,0.357

row,Sequence,PBM E-score
1,CTCGCAAA,-0.131
2,ATACCGCC,0.212
3,AGGCCATA,-0.0791
4,ACGGGAAG,0.133
5,ATTCCTGG,0.0168
6,CCGAAGCC,0.245
7,CTCGGAGC,0.276
8,CGGTACCG,0.362
9,ACGGTAAA,0.0442
10,GCGACCTA,0.0108
11,ACAGTAAA,-0.0539
12,GCCGTGGA,0.258
13,GTTACCCA,-0.159
14,CGTCCGAA,0.208
15,AAACCCGC,0.258
16,CCCCCGAG,-0.0658
17,ATACGGAT,0.241
18,ATACTCGC,0.162
19,GTGCCGTA,0.0678
20,GCTTCCGA,0.405
21,GCAACGGA,0.413
22,GGCGCGGA,0.352
23,GATCGGAA,0.424
24,CACCGGAC,0.341
25,AACTCGGA,0.296

row,Sequence,PBM E-score
1,AAGCCGGT,0.199
2,CGGAACGC,0.466
3,CGGAAGAG,0.365
4,ACTCGGAA,0.427
5,ACGTCAAG,-0.311
6,CTCCGGGC,0.236
7,CTCGCTCC,0.0762
8,CCACGGAC,0.34
9,CGGAAAAA,0.403
10,AAATTCAT,-0.0189
11,CGAACCGA,0.15
12,AAATTCCA,0.0847
13,GTTGTGAA,-0.142
14,ACTTGCTG,-0.278
15,GAGCGGAC,0.0792
16,GAGTTGGC,0.115
17,ACCCCGGG,0.376
18,AGAGAGTC,-0.249
19,CTCCTCAA,-0.152
20,AGGCGTAC,-0.182
21,TCTCGTCA,-0.0279
22,ACCACAGG,-0.238
23,GATGGAAC,0.06
24,AATCATGT,-0.0895
25,ACTCCGGA,0.456

row,Sequence,PBM E-score
1,ACTACGCA,-0.236
2,ATCCGGAA,0.464
3,GAAACTCC,0.0961
4,TAAACGAA,-0.0987
5,CTCTCTGC,-0.0361
6,AGTCGACC,0.0168
7,CGCGGAGA,0.415
8,ACGGCGCC,0.243
9,AGGCGGAA,0.35
10,AGGAGTGC,-0.0635
11,TATCCGCA,0.335
12,CACCCAGC,-0.0529
13,GAGGAACA,0.147
14,CCCGCGAA,0.206
15,GGGCGTAC,-0.00965
16,ATGGTCCA,-0.203
17,CCGTGTCC,0.356
18,CAGATCCC,0.0667
19,ATGTCCGC,0.223
20,AAGTTCCT,0.0364
21,CGCGGGCC,0.379
22,ATCCCTGG,-0.0752
